# According to PubChem BioAssay AID1159580 (chemical genetic matrix, 2015):
# Several values for one entry are separate records, joined by “and”; a condition that tells them apart may be missing. Identical values can stand only once. Among all 5,500 compounds or so, about 2,000 (36%) were called active. Inconclusive results (about 18%) are left out. The list shows a part of the results. Unmarked numbers belong to inactive results. Rule as the data show it: active = normalized growth mostly below about 0.91 (no sharp cut-off); inconclusive = no clear call, values can overlap the other calls; inactive = mostly above about 0.92.
# Assay: chemical genetic growth profiling, strain panel (AID 1159580);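 also: tested at 20 µM; growth read once vehicle control cultures reached saturation at 30 °C; 1 = growth at the plate median or of vehicle wells; lower values mean less growth of the strain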
# Conditions: S. cerevisiae deletion strains, growth OD
smiles,measurement,setting,value
CC(=O)N1CCN(c2ccc(OCC3CO[C@](Cn4ccnc4)(c4ccc(Cl)cc4Cl)O3)cc2)CC1 (stereo partly drawn),normalized growth,"locus YAL021C, strain ccr4, active compounds read low",0.196 (active)
same,normalized growth,"locus YAL026C, strain drs2, active compounds read low",0.0754 (active)
same,normalized growth,"locus YAL030W, strain snc1, active compounds read low",0.0875 (active)
same,normalized growth,"locus YBL061C, strain skt5, active compounds read low",0.0954 (active)
same,normalized growth,"locus YBR009C, strain hhf1, active compounds read low",0.0917 (active)
same,normalized growth,"locus YBR021W, strain FUR4, active compounds read low",0.163 (active)
same,normalized growth,"locus YBR023C, strain chs3, active compounds read low",0.0942 (active)
same,normalized growth,"locus YBR171W, strain sec66, active compounds read low",0.162 (active)
same,normalized growth,"locus YBR229C, strain ROT2, active compounds read low",0.124 (active)
same,normalized growth,"locus YBR231C, strain swc5, active compounds read low",0.0937 (active)
same,normalized growth,"locus YBR279W, strain paf1, active compounds read low",0.0988 (active)
same,normalized growth,"locus YCL011C, strain gbp2, active compounds read low",0.0885 (active)
same,normalized growth,"locus YCL016C, strain dcc1, active compounds read low",0.102 (active)
same,normalized growth,"locus YCL029C, strain bik1, active compounds read low",0.087 (active)
same,normalized growth,"locus YCL061C, strain MRC1, active compounds read low",0.0977 (active)
same,normalized growth,"locus YCL069W, strain vba3, active compounds read low",0.0793 (active)
same,normalized growth,"locus YCR088W, strain abp1, active compounds read low",0.111 (active)
same,normalized growth,"locus YDL005C, strain med2, active compounds read low",0.327 (active)
same,normalized growth,"locus YDL035C, strain GPR1, active compounds read low",0.0672 (active)
same,normalized growth,"locus YDL040C, strain nat1, active compounds read low",0.113 (active)
same,normalized growth,"locus YDL074C, strain BRE1, active compounds read low",0.157 (active)
same,normalized growth,"locus YDL101C, strain DUN1, active compounds read low",0.086 (active)
same,normalized growth,"locus YDL134C, strain PPH21, active compounds read low",0.0637 (active)
same,normalized growth,"locus YDL185W, strain tfp1, active compounds read low",0.542 (active)
same,normalized growth,"locus YDL192W, strain arf1, active compounds read low",0.156 (active)
same,normalized growth,"locus YDR001C, strain nth1, active compounds read low",0.105 (active)
same,normalized growth,"locus YDR069C, strain doa4, active compounds read low",0.228 (active)
same,normalized growth,"locus YDR101C, strain arx1, active compounds read low",0.101 (active)
same,normalized growth,"locus YDR137W, strain rgp1, active compounds read low",0.449 (active)
same,normalized growth,"locus YDR150W, strain NUM1, active compounds read low",0.0966 (active)
same,normalized growth,"locus YDR159W, strain sac3, active compounds read low",0.135 (active)
same,normalized growth,"locus YDR162C, strain NBP2, active compounds read low",0.0614 (active)
same,normalized growth,"locus YDR195W, strain ref2",0.254 (active)
same,normalized growth,"locus YDR297W, strain sur2, active compounds read low",0.1 (active)
same,normalized growth,"locus YDR318W, strain mcm21, active compounds read low",0.0866 (active)
same,normalized growth,"locus YDR334W, strain swr1, active compounds read low",0.0914 (active)
same,normalized growth,"locus YDR335W, strain msn5, active compounds read low",0.101 (active)
same,normalized growth,"locus YDR388W, active compounds read low",0.0742 (active)
same,normalized growth,"locus YDR392W, strain spt3, active compounds read low",0.106 (active)
same,normalized growth,"locus YDR502C, strain sam2, active compounds read low",0.0927 (active)
same,normalized growth,"locus YEL003W, strain gim4, active compounds read low",0.0768 (active)
same,normalized growth,"locus YEL037C, strain rad23, active compounds read low",0.129 (active)
same,normalized growth,"locus YEL061C, strain CIN8 (second series), active compounds read low",0.084 (active)
same,normalized growth,"locus YEL061C, strain CIN8, active compounds read low",0.0807 (active)
same,normalized growth,"locus YER015W, strain faa2, active compounds read low",0.0977 (active)
same,normalized growth,"locus YER016W, strain bim1, active compounds read low",0.0966 (active)
same,normalized growth,"locus YER110C, active compounds read low",0.129 (active)
same,normalized growth,"locus YER111C, strain swi4, active compounds read low",0.123 (active)
same,normalized growth,"locus YER155C, strain BEM2 (second series), active compounds read low",0.329 (active)
same,normalized growth,"locus YER155C, strain BEM2, active compounds read low",0.0986 (active)
same,normalized growth,"locus YER167W, strain BCK2, active compounds read low",0.064 (active)
same,normalized growth,"locus YFR010W, strain ubp6, active compounds read low",0.302 (active)
same,normalized growth,"locus YGL078C, strain dbp3, active compounds read low",0.908 (active)
same,normalized growth,"locus YGL086W, strain mad1, active compounds read low",0.0803 (active)
same,normalized growth,"locus YGL167C, strain pmr1, active compounds read low",0.191 (active)
same,normalized growth,"locus YGL173C, strain kem1, active compounds read low",0.226 (active)
same,normalized growth,"locus YGL227W, strain vid30, active compounds read low",0.0914 (active)
same,normalized growth,"locus YGL240W, strain doc1, active compounds read low",0.166 (active)
same,normalized growth,"locus YGL248W, strain PDE1, active compounds read low",0.0653 (active)
same,normalized growth,"locus YGL253W, strain hxk2, active compounds read low",0.0717 (active)
same,normalized growth,"locus YGR078C, strain PAC10, active compounds read low",0.0678 (active)
same,normalized growth,"locus YGR135W, strain pre9, active compounds read low",0.0918 (active)
same,normalized growth,"locus YGR229C, strain SMI1, active compounds read low",0.0729 (active)
same,normalized growth,"locus YGR252W, strain gcn5, active compounds read low",0.213 (active)
same,normalized growth,"locus YHR013C, strain ard1, active compounds read low",0.139 (active)
same,normalized growth,"locus YHR027C, strain rpn1, active compounds read low",0.174 (active)
same,normalized growth,"locus YHR030C, strain SLT2, active compounds read low",0.0646 (active) and 0.118 (active)
same,normalized growth,"locus YHR079C, strain IRE1 (second series), active compounds read low",0.0993 (active)
same,normalized growth,"locus YHR079C, strain IRE1, active compounds read low",0.155 (active)
same,normalized growth,"locus YHR094C, strain hxt1, active compounds read low",0.0943 (active)
same,normalized growth,"locus YHR129C, strain ARP1, active compounds read low",0.0814 (active)
same,normalized growth,"locus YHR142W, strain chs7, active compounds read low",0.0981 (active)
same,normalized growth,"locus YHR200W, strain rpn10, active compounds read low",0.133 (active)
same,normalized growth,"locus YIL066C, strain RNR3, active compounds read low",0.0659 (active)
same,normalized growth,"locus YIL073C, strain SPO22, active compounds read low",0.202 (active)
same,normalized growth,"locus YIL125W, strain kgd1, active compounds read low",0.964
same,normalized growth,"locus YIR030C, strain dcg1, active compounds read low",0.0973 (active)
same,normalized growth,"locus YJL092W, strain hpr5, active compounds read low",0.093 (active)
same,normalized growth,"locus YJL095W, strain BCK1 (second series), active compounds read low",0.0703 (active)
same,normalized growth,"locus YJL095W, strain BCK1, active compounds read low",0.0666 (active) and 0.127 (active)
same,normalized growth,"locus YJL115W, strain asf1, active compounds read low",0.113 (active)
same,normalized growth,"locus YJL129C, strain trk1, active compounds read low",0.117 (active)
same,normalized growth,"locus YJL134W, strain LCB3, active compounds read low",0.0818 (active)
same,normalized growth,"locus YJL154C, strain vps35, active compounds read low",0.123 (active)
same,normalized growth,"locus YJL164C, strain tpk1, active compounds read low",0.0872 (active)
same,normalized growth,"locus YJL166W, strain qcr8, active compounds read low",0.0816 (active)
same,normalized growth,"locus YJL168C, strain set2, active compounds read low",0.0995 (active)
same,normalized growth,"locus YJL187C, strain SWE1 (second series), active compounds read low",0.0726 (active)
